This passage reports viability decrease and tube area decrease results from PubChem BioAssay.

Active and inactive are the calls of the source.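 The calls were made as follows, unless noted: active = compound that reduces growth-factor-driven endothelial tube area in a mixed cell culture, no cutoff stated; inactive = the rest.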

The first test is described as follows: growth inhibition of GSK3B-pretreated HCT116 cells – cell-based, CellTiter-Glo, 0.2 to 20 µM (AID 1117336;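 active = compounds lowering colon cancer cell viability after pretreatment blocking the GSK3B kinase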). The conditions noted are these: HCT116 viability after GSK3B inhibitor, at 20 µM, stronger effect = higher value. (In general: In ATP-based viability assays light output follows the ATP content of the culture.)
For the compound `CC12CC3CC(C)(C1)CC(N)(C3)C2`, the viability decrease is -2.8% (inactive).
Still for that read-out and setting: in the case of `CC(=O)OCC(CCn1cnc2cnc(N)nc21)COC(C)=O` it was -11.8% (inactive); in that of `S=c1nc[nH]c2nc[nH]c12`, 77.7% (active).
Take `Oc1c(Cl)cc(Cl)c2cccnc12`: the viability decrease is 90.7% (active).
The same measure, in the same setting: in the case of `CC1=NS(=O)(=O)c2cc(Cl)ccc2N1` it was 2.4% (inactive); in that of `OC(Cn1cncn1)(Cn1cncn1)c1ccc(F)cc1F`, 19.2% (inactive); in that of `NCCc1ccc(O)c(O)c1`, 22.9% (inactive).
Same read-out and setting: the result for `CN=C(NC#N)NCCSCc1nc[nH]c1C` reads 10.8% (inactive); that for `COc1c(N2CCNC(C)C2)c(F)cc2c(=O)c(C(=O)O)cn(C3CC3)c12` (stereo not drawn), 6.2% (inactive); that for `CC1COc2c(N3CCN(C)CC3)c(F)cc3c(=O)c(C(=O)O)cn1c23` (stereo not drawn), 14.4% (inactive).
Same read-out and setting: the result for `O=C(C1CCCCC1)N1CC(=O)N2CCc3ccccc3C2C1` (stereo not drawn) reads -3.8% (inactive); that for `CCc1cc(C(N)=S)ccn1`, -19.3% (inactive); that for `CC1=C(/C=C/C(C)=C/C=C/C(C)=C/C(=O)O)C(C)(C)CCC1`, 102% (active).
For the compound `CCCCNc1cc(C(=O)O)cc(S(N)(=O)=O)c1Oc1ccccc1`, the viability decrease was -57% (inactive).
On the same count and under the same terms, the result for `O=c1[nH]cnc2[nH]ncc12` reads 3.7% (inactive).
Still for that read-out and setting: in the case of `O=C1c2c(O)ccc(O)c2C(=O)c2c(NCCNCCO)ccc(NCCNCCO)c21` it was 102% (active); in that of `O=C(O)c1cc(=O)c2c(OCC(O)COc3cccc4oc(C(=O)O)cc(=O)c34)cccc2o1`, -32.8% (inactive); in that of `CC(C)C(=O)Nc1ccc([N+](=O)[O-])c(C(F)(F)F)c1`, 13.4% (inactive).
The same measure, in the same setting: the result for `CC(COc1ccccc1)N(CCCl)Cc1ccccc1` (stereo not drawn) reads -32.1% (inactive).
On to `CCCc1nc2c(C)cc(-c3nc4ccccc4n3C)cc2n1Cc1ccc(-c2ccccc2C(=O)O)cc1`, for which the viability decrease is -22.6% (inactive).
As for `CC(=O)CC(c1ccccc1)c1c(O)c2ccccc2oc1=O` (stereo not drawn), the viability decrease is -5.05% (inactive).
The same measure, in the same setting: in the case of `NS(=O)(=O)c1cc2c(cc1Cl)NCNS2(=O)=O` it was -1.55% (inactive).
The same measure, in the same setting: in the case of `CS(=O)(=O)OCCCCOS(C)(=O)=O` it was 3.6% (inactive); in that of `CCOC(=O)C1=C(C)NC(C)=C(C(=O)OC)C1c1cccc([N+](=O)[O-])c1` (stereo not drawn), 58.2% (active); in that of `COc1ccccc1OCCNCC(O)COc1cccc2[nH]c3ccccc3c12` (stereo not drawn), 7.2% (inactive).
Consider `O=C(O)CCCc1ccccc1`, for which the viability decrease is -6.2% (inactive).
Same read-out and setting: in the case of `NNCCc1ccccc1` it was -32% (inactive).
Take `CC1Cc2ccccc2N1NC(=O)c1ccc(Cl)c(S(N)(=O)=O)c1` (stereo not drawn): the viability decrease is -7.2% (inactive).
Still for that read-out and setting: the result for `CC(C)Cc1ccc(C(C)C(=O)O)cc1` (stereo not drawn) reads -2.1% (inactive); that for `N[C@@H]1CONC1=O`, -9.9% (inactive).
`CCN(Cc1ccncc1)C(=O)C(CO)c1ccccc1` (stereo not drawn): the viability decrease was 11.6% (inactive).
Regarding `CCCc1cc(=O)[nH]c(=S)[nH]1`, the viability decrease is -14.4% (inactive).
On the same count and under the same terms, the result for `O=C(O)c1cccnc1` reads -0.65% (inactive); that for `CC(C[N+](C)(C)C)OC(N)=O` (stereo not drawn), -5.9% (inactive).
Same read-out and setting: in the case of `COc1ccc(Cl)cc1C(=O)NCCc1ccc(S(=O)(=O)NC(=O)NC2CCCCC2)cc1` it was 17.8% (inactive).
Same read-out and setting: in the case of `N[C@@H](Cc1cc(I)c(Oc2cc(I)c(O)c(I)c2)c(I)c1)C(=O)O` it was 24.1% (inactive); in that of `CC1(C)O[C@@H]2[C@@H](CO[C@@]3(COS(N)(=O)=O)OC(C)(C)O[C@@H]23)O1`, -4.2% (inactive); in that of `COCCOC(=O)C1=C(C)NC(C)=C(C(=O)OC(C)C)C1c1cccc([N+](=O)[O-])c1` (stereo not drawn), 46.2% (inactive).
As for `NNC(=O)c1ccncc1`, the viability decrease is -2.7% (inactive).

The next test can be described thus: inhibition of endothelial tube formation, primary screen, imaging, VEGF stimulated, CD31 staining, tube area, NPC library (AID 1117340). The conditions noted are these: VEGF-stimulated ADSC/ECFC co-culture, at 10 µM, stronger effect = higher value.
`CC12CC3CC(C)(C1)CC(N)(C3)C2`: the tube area decrease is -6.5% (inactive).
Same read-out and setting: in the case of `CC(=O)OCC(CCn1cnc2cnc(N)nc21)COC(C)=O` it was -3.2% (inactive); in that of `S=c1nc[nH]c2nc[nH]c12`, 95.3% (active); in that of `Oc1c(Cl)cc(Cl)c2cccnc12`, 102% (active).
The same measure, in the same setting: the result for `CC1=NS(=O)(=O)c2cc(Cl)ccc2N1` reads 0.4% (inactive); that for `OC(Cn1cncn1)(Cn1cncn1)c1ccc(F)cc1F`, -10% (inactive); that for `NCCc1ccc(O)c(O)c1`, 37.7% (inactive).
On the same count and under the same terms, the result for `CN=C(NC#N)NCCSCc1nc[nH]c1C` reads -5.8% (inactive); that for `COc1c(N2CCNC(C)C2)c(F)cc2c(=O)c(C(=O)O)cn(C3CC3)c12` (stereo not drawn), -12.3% (inactive); that for `CC1COc2c(N3CCN(C)CC3)c(F)cc3c(=O)c(C(=O)O)cn1c23` (stereo not drawn), -15.9% (inactive).
On to `O=C(C1CCCCC1)N1CC(=O)N2CCc3ccccc3C2C1` (stereo not drawn), for which the tube area decrease was -2.6% (inactive).
Same read-out and setting: in the case of `CCc1cc(C(N)=S)ccn1` it was 2.7% (inactive); in that of `CC1=C(/C=C/C(C)=C/C=C/C(C)=C/C(=O)O)C(C)(C)CCC1`, -33.9% (inactive).
Consider `CCCCNc1cc(C(=O)O)cc(S(N)(=O)=O)c1Oc1ccccc1`, for which the tube area decrease is 3.7% (inactive).
Still for that read-out and setting: the result for `O=c1[nH]cnc2[nH]ncc12` reads -6.1% (inactive); that for `O=C1c2c(O)ccc(O)c2C(=O)c2c(NCCNCCO)ccc(NCCNCCO)c21`, 109% (active).
Take `O=C(O)c1cc(=O)c2c(OCC(O)COc3cccc4oc(C(=O)O)cc(=O)c34)cccc2o1`: the tube area decrease was -2.5% (inactive).
On the same count and under the same terms, the result for `CC(C)C(=O)Nc1ccc([N+](=O)[O-])c(C(F)(F)F)c1` reads -12.8% (inactive); that for `CC(COc1ccccc1)N(CCCl)Cc1ccccc1` (stereo not drawn), 7% (inactive); that for `CCCc1nc2c(C)cc(-c3nc4ccccc4n3C)cc2n1Cc1ccc(-c2ccccc2C(=O)O)cc1`, 8% (inactive).
Same read-out and setting: the result for `CC(=O)CC(c1ccccc1)c1c(O)c2ccccc2oc1=O` (stereo not drawn) reads -0.7% (inactive).
Still for that read-out and setting: in the case of `NS(=O)(=O)c1cc2c(cc1Cl)NCNS2(=O)=O` it was -9% (inactive); in that of `CS(=O)(=O)OCCCCOS(C)(=O)=O`, 32.5% (inactive).
With `CCOC(=O)C1=C(C)NC(C)=C(C(=O)OC)C1c1cccc([N+](=O)[O-])c1` (stereo not drawn), the tube area decrease was 23.7% (inactive).
As to `COc1ccccc1OCCNCC(O)COc1cccc2[nH]c3ccccc3c12` (stereo not drawn), the tube area decrease was 60.9% (active).
As for `O=C(O)CCCc1ccccc1`, the tube area decrease was -15% (inactive).
Still for that read-out and setting: the result for `NNCCc1ccccc1` reads 7.4% (inactive).
The same measure, in the same setting: in the case of `CC1Cc2ccccc2N1NC(=O)c1ccc(Cl)c(S(N)(=O)=O)c1` (stereo not drawn) it was 2.8% (inactive); in that of `CC(C)Cc1ccc(C(C)C(=O)O)cc1` (stereo not drawn), 0.9% (inactive).
Still for that read-out and setting: the result for `N[C@@H]1CONC1=O` reads 3.2% (inactive); that for `CCN(Cc1ccncc1)C(=O)C(CO)c1ccccc1` (stereo not drawn), 7.1% (inactive).
For `CCCc1cc(=O)[nH]c(=S)[nH]1`, the tube area decrease is 8.2% (inactive).
On the same count and under the same terms, in the case of `O=C(O)c1cccnc1` it was -17.1% (inactive).
In the case of `CC(C[N+](C)(C)C)OC(N)=O` (stereo not drawn), the tube area decrease was -10% (inactive).
Still for that read-out and setting: in the case of `COc1ccc(Cl)cc1C(=O)NCCc1ccc(S(=O)(=O)NC(=O)NC2CCCCC2)cc1` it was 12% (inactive); in that of `N[C@@H](Cc1cc(I)c(Oc2cc(I)c(O)c(I)c2)c(I)c1)C(=O)O`, 5.6% (inactive).
Turning to `CC1(C)O[C@@H]2[C@@H](CO[C@@]3(COS(N)(=O)=O)OC(C)(C)O[C@@H]23)O1`, the tube area decrease was 14.7% (inactive).
Still for that read-out and setting: the result for `COCCOC(=O)C1=C(C)NC(C)=C(C(=O)OC(C)C)C1c1cccc([N+](=O)[O-])c1` (stereo not drawn) reads -1.2% (inactive).
As for `NNC(=O)c1ccncc1`, the tube area decrease is -10.4% (inactive).
